From PubChem BioAssay
HT1080NT lethal – qHTS for induction of synthetic lethality in tumor cells producing 2HG: qHTS for the HT-1080-NT fibrosarcoma cell line; HT-1080-NT fibrosarcoma viability, CellTiter-Glo ATP luminescence, 48 h; 360,000 tested, 1.6% active; AID 686970, 2013; Potency, µM (doses to about 46.1 µM), hits mostly cytotoxic;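 also: NT is the 2HG producing partner of a matched IDH1 knockdown line; nearly all actives have a fitted effect of over 55% in size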
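A 48-hour cytotoxicity screen used HT-1080-NT cells plated 2 hours before compound delivery. ATP-based CellTiter-Glo luminescence measured viability, normalized to DMSO and no-cell controls.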
S2 tox – Viability Counterscreen for Primary qHTS for Inhibitors of ATXN expression; S2 cells (HEK-293 line with an ATXN2-luciferase reporter) viability, CellTiter-Fluor protease fluorescence, 24 h; Potency, µM (highest dose often 56.7 µM), actives largely listed as cytotoxic; 400,000 tested, 0.49% active; also: nearly all actives have a fitted effect of over 40% in size
TGFb SMAD3 inh – qHTS for Inhibitors of TGF-b. HepG2 CAGA-GFP TGF-b/SMAD3 reporter, GFP fluorescence, 18 h; TGF-beta stimulated, 500 pg/mL final. Potency, µM (titrated, usually from 46.1 µM), actives largely listed as inhibitors. 410,000 tested, 1.2% active; also: nearly all actives have a fitted effect of over 65% in size
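First, reporter cells (HEPG2 CAGA-GFP) rested 2 h at 37 degrees C. Next, compounds were pinned in and TGF-beta added to 500 pg/mL final. After 18 h, GFP was imaged per cell and summed per well.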
HT1080 IDH1KD tx – qHTS for induction of synthetic lethality in tumor cells producing 2HG: qHTS for the HT-1080-IDH1KD cell line; HT-1080 IDH1 knockdown viability, ATP luminescence, 48 h; Potency, µM (doses to about 46.1 µM), hits mostly cytotoxic; AID 686971, 2013; 360,000 tested, 2% active
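Luminescent ATP read-out (CellTiter-Glo, 10 min at room temperature) after 48 h compound exposure at 37 °C gave viability of IDH1-knockdown HT-1080 cells. Activity was normalised to DMSO and cell-free wells, then fitted as concentration-response curves.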
HepG2 viability – qHTS for Inhibitors of TGF-b: Cytotox Counterscreen; HepG2 CAGA-GFP viability, ATP luminescence, 18 h; AID 588856, 2011; Potency, µM (titrated, usually from 46.1 µM), hits mostly cytotoxic; 410,000 tested, 0.76% active
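HepG2 CAGA-GFP cells (1000/well, DMEM with 1% FBS) received compound, then TGF-beta at 500 pg/mL final, and were incubated 18 hours at 37 degrees C. Viability was read by CellTiter-Glo luminescence. Media-only wells were set as complete cell-killing and DMSO as no toxicity.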
ATXN2 expr inh – Primary qHTS for Inhibitors of ATXN expression; 360,000 tested, 0.72% active; HEK-293 ATXN2-luciferase reporter, luminescence, 24 h; AID 1745845, 2022; Potency, µM (highest dose often 57 µM), actives largely listed as inhibitors; also: nearly all actives have a fitted effect of over 55% in size
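qHTS (up to 57 uM final) was run with 24 h compound exposure of reporter cells at 37 °C. Each well was multiplexed: SteadyGlo luminescence measured ATXN2-luciferase expression after a fluorogenic Gly-Phe-AFC viability readout (25 uM final).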
Numbers stand for hits; – = inactive; ? = inconclusive; · = not tested or not shown; ! = not active in a repeat. In the library only some 3.9% were active in any assay of this set; here they are far more common. Calls follow the shape of the dose curve; as a rule, active = well fitted curve in the direction sought with a large enough effect; inconclusive = small, poorly fitted or top-dose-only effect, or another doubt; inactive = no such curve, though single readings can be large; an effect the other way counts as inactive or inconclusive.

SMILES	HT1080NT lethal	S2 tox	TGFb SMAD3 inh	HT1080 IDH1KD tx	HepG2 viability	ATXN2 expr inh
COc1ccccc1N(C)S(=O)(=O)c1ccc(C(=O)OCC(=O)N2CCC2)cc1	?	–	–	16.4µM	–	–
N=c1c2c(n(Cc3ccc(F)cc3)c3c1CCC3)CCCC2	?	–	–	?	–	·
CC(C)Cc1ccc(C(C)C(N)=Nc2ccc(O)cc2)cc1 (stereo not given)	?	–	?	21µM	16µM	?
Nc1c(C(=O)Nc2ccc3c(c2)OCCO3)nnn1Cc1ccc(Br)cc1	–	–	–	–	–	–
C[C@@]12C(=O)Nc3ccc(Br)cc3C(=O)N1[C@H]1c3cc(Br)ccc3OC[C@@H]1[C@@H]2c1ccccc1	?	–	–	–	–	–
N/C(=N\OC(=O)c1ccc(Cl)c([N+](=O)[O-])c1)c1ccccn1	?	–	–	16.4µM	–	–
CC1(C)N=C(N)N=C(N)N1c1ccc(CCCCc2ccccc2)cc1	?	?	?	0.731µM	–	·
Cc1ccc2oc(=O)n(Cc3ccccc3Cl)c2c1	·	–	–	·	–	–
Cc1cccc(C(=O)N2CCOc3ccc(CN(C)Cc4cc(C5CC5)n[nH]4)cc3C2)n1	·	–	·	·	·	·
COc1ccc(S(=O)(=O)Nc2cccc3cccnc23)c([N+](=O)[O-])c1	·	·	?	·	–	·
CCCCCn1c(CCCNC(=O)c2ccc(Cl)cc2)nc2ccccc21	·	–	?	·	–	–
Cc1nc2nc(C)n(CCN3CCOCC3)c(=O)c2c(-c2cccc([N+](=O)[O-])c2)c1C(=O)CCCCCCCCCCN1CCC(c2ccccc2)(c2ccccc2)CC1	?	·	7.1µM	21µM	11µM	?
COc1ccc(C(=O)N[C@H](C(=O)Nc2nc3ccccc3[nH]2)C(C)C)cc1	5.8µM	·	?	5.8µM	–	–
Cc1cc2c(cc1C)N[C@]1(C[C@H]3CCCC(=O)N4CC[C@@H](C1)[C@@H]34)C(=NC(C)(C)CC(C)(C)C)N2	–	?	?	–	10µM!	–
Cc1ccn2c(NC3CCCCC3)c(-c3cccc(SC4CCCCC4)c3)nc2c1	?	?	?	?	–	?
C[C@H]1CCCCO[C@H](CN(C)C(=O)C2CCCCC2)[C@@H](C)CN([C@@H](C)CO)C(=O)c2cc(NC(=O)NC3CCCCC3)ccc2O1	–	25µM	–	–	–	–
COc1ccc(-c2nc3c(=O)n(C)c(=O)nc-3n(C)n2)cc1	·	·	0.35µM	·	0.56µM	·
NC(=S)NN=Cc1nccc2ccccc12	4.1µM	?	–	?	–	?
O=S(=O)(Nc1cccc2cccnc12)c1ccc2ccccc2c1	·	·	?	·	–	·
COc1cc(Nc2nc(SCc3ccccc3Cl)nc3ccccc23)cc(OC)c1	·	·	11µM	·	–	·
COc1ccc(Br)cc1CNc1ccc(O)cc1	?	–	?	?	13µM	–
Cc1nnsc1-c1onc(C)c1C(=O)Nc1cc(Cl)cc(Cl)c1	?	?	16µM	?	–	·
COc1ccc(/C=N/NC(=O)c2cccc(NC(=O)c3ccccc3Cl)c2)cc1	5.8µM	?	–	2.3µM	–	–
OC(COCC(F)(F)C(F)(F)C(F)(F)C(F)F)Cn1c2ccccc2c2ccccc21 (stereo not given)	?	?	?	–	17.8µM	?
CCCCN1C2=NCCCN2c2ccccc21	–	–	–	–	–	–
SMILES	HT1080NT lethal	S2 tox	TGFb SMAD3 inh	HT1080 IDH1KD tx	HepG2 viability	ATXN2 expr inh
CC(C)[C@H](N)c1nnc2n1N=C(c1ccc(Cl)cc1)CS2	–	–	–	–	–	–
N#C/C(=C/c1cn(-c2ccccc2)nc1-c1cccc(OCc2ccc(F)cc2)c1)C(=O)NCCCn1ccnc1	16µM	–	?	?	–	?
CCOC(=O)C1=C(C)NC(C)=C(C(=O)OCC)C1c1cc2ccc(C)cc2[nH]c1=O	18µM	–	–	8.2µM	–	–
COc1ccc(C2CC(c3cccs3)=NN2C(=O)CCC(=O)O)cc1 (stereo not given)	–	–	–	–	–	·
O=c1cc(N2CCN(c3ccccc3Cl)CC2)[nH]c(=O)n1Cc1ccc(F)cc1	?	–	–	2.6µM	–	–
Cc1ccc(NCCN(C)C)c2c(=O)c3cc(O)ccc3sc12	?	26.7µM	?	?	–	10.6µM
CCc1ccc(OCC2c3cc(OC)c(OC)cc3CCN2C(=O)Cc2ccc(OC)c(OC)c2)cc1 (stereo not given)	·	–	11.2µM	·	–	?
O=C(C[N+]12CN3CN(CN(C3)C1)C2)c1ccc(O)c(O)c1	·	·	–	·	–	·
Cc1cccc(-n2cc(-c3ccccc3)c3c(N4CCOCC4)ncnc32)c1	21µM	–	?	13µM	–	·
CN(C)CCN1C(=O)c2cccc3cc([N+](=O)[O-])cc(c23)C1=O	10µM	?	6.3µM	13µM	–	?
Cc1nc(NC(=O)c2ccccc2)sc1Cc1ccc2c(c1)OCO2	?	–	–	?	–	–
Cc1ccc(CNC(=O)Cn2c(=O)n(-c3ccc(Cl)cc3)c(=O)c3c(C)c(C)sc32)cc1	·	–	–	·	–	–
CCN1/C(=C/c2ccc3cc(C)ccc3[n+]2C)Sc2ccc3sccc3c21	16µM	·	–	?	–	·
CCN1C(=O)CC(CC(=O)N2CCC(c3nc4ccc(F)cc4[nH]3)CC2)(c2ccccc2C)C1=O (stereo not given)	·	–	·	·	·	·
O=C(/C=C/c1ccccc1)/C=C/c1ccccc1	–	40µM	?	?	–	?
COc1ccc(Cc2c(C)nn(-c3nc(C)c(C(=O)Nc4cccc(C(C)=O)c4)s3)c2C)cc1	·	·	?	·	–	·
COc1cccc(F)c1C(C[N+](=O)[O-])c1c(N)n(C)c(=O)n(C)c1=O (stereo not given)	10µM	20µM	4µM	5.8µM	–	·
O=S(=O)(CCSc1nc2ccccc2o1)c1nc2ccccc2s1	10µM	·	?	6.3µM	–	28µM
CCN1CCN(C(c2ccc(OC)cc2)c2c(O)cc(C)n(Cc3ccco3)c2=O)CC1 (stereo not given)	·	·	–	·	–	·
CC(C)C[C@H](NC(=O)[C@@H](COC(C)(C)C)NC(=O)[C@H](Cc1ccc(O)cc1)NC(=O)[C@H](CO)NC(=O)[C@H](Cc1c[nH]c2ccccc12)NC(=O)[C@H](Cc1cnc[nH]1)NC(=O)[C@@H]1CCC(=O)N1)C(=O)N[C@@H](CCCN=C(N)N)C(=O)N1CCC[C@H]1C(=O)NNC(N)=O	·	–	·	·	·	·
CC(C)C(=O)N(c1cc2sc(=O)oc2c2ccccc12)S(=O)(=O)c1cccs1	11µM	–	?	?	–	–
O=C1Nc2ccccc2OC1CC(=O)N1CCN(c2cccc(C(F)(F)F)c2)CC1 (stereo not given)	–	–	–	20µM	–	–
COc1ccc(-c2cc(C)no2)cc1S(=O)(=O)Nc1c(C)cc(C)cc1C	·	·	–	·	–	·
Cc1ccc(-n2nc(C)c3c(C)c(CCC(=O)NCc4ccccc4Cl)c(C)nc32)cc1C	·	–	–	·	–	–
COc1ccc(NS(=O)(=O)c2cc(OC)ccc2OC)cc1	–	–	–	–	–	–
Cc1ccc(N2CC(C(=O)Nc3ccc(Br)cc3)CC2=O)cc1 (stereo not given)	·	–	?	·	–	–
